# Test results published in the supplement of paper PMC8728848.
# Shown is part of a subset that was picked to be rich in the strongest signals.
# Assays:
# Assay in all cases: glycan array binding signal (z-score within array); higher = stronger binding
# Details in all cases: glycan notation: IUPAC condensed, linker removed
# [1] = molecular target: Fuc(a1-2)Gal(b1-3)[Fuc(a1-4)]GlcNAc(b1-3)[Fuc(a1-3)[Gal(b1-4)]GlcNAc(b1-6)]Gal(b1-4)Glc
# Method in brief: (§1)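 Negative Z-scores can be read as non-binding. The Z-score is calculated within each array and then averaged across arrays of one protein sequence at different concentrations or buffers and across linkers. Arrays, 3228 in all, were curated from the Consortium for Functional Glycomics database and kept only where the protein sequence was available.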
# [2] = molecular target: Fuc(a1-2)Gal(b1-4)GlcNAc(b1-2)[Fuc(a1-2)Gal(b1-4)GlcNAc(b1-4)]Man(a1-3)[Fuc(a1-2)Gal(b1-4)GlcNAc(b1-2)Man(a1-6)]Man(b1-4)GlcNAc(b1-4)GlcNAc
# Method in brief: as §1
# [3] = molecular target: Fuc(a1-2)Gal(b1-4)GlcNAc(b1-3)GalNAc
# Method in brief: as §1
# [4] = molecular target: Fuc(a1-2)Gal(b1-4)[Fuc(a1-3)]GlcNAc(b1-3)GalNAc
# Method in brief: as §1
# [5] = molecular target: Fuc(a1-2)Gal6S(b1-3)GlcNAc
# Method in brief: as §1
# [6] = molecular target: Fuc(a1-2)[Gal(a1-3)]Gal(b1-3)GlcNAc(b1-6)GalNAc
# Method in brief: as §1
# [7] = molecular target: Fuc(a1-2)[Gal(a1-3)]Gal(b1-4)GlcNAc(b1-3)GalNAc
# Method in brief: as §1
# [8] = molecular target: Fuc(a1-2)[GalNAc(a1-3)]Gal(b1-3)GlcNAc(b1-6)GalNAc
# Method in brief: as §1
# [9] = molecular target: Fuc(a1-2)[GalNAc(a1-3)]Gal(b1-4)[Fuc(a1-3)]GlcNAc(b1-3)GalNAc
# Method in brief: as §1
# [10] = molecular target: Fuc(a1-3)GlcNAc
# Method in brief: as §1
# [11] = molecular target: Fuc(a1-3)[Gal(b1-4)]GlcNAc(b1-3)Gal(b1-4)[Fuc(a1-3)]GlcNAc
# Method in brief: as §1
# [12] = molecular target: Fuc(a1-3)[Gal(b1-4)]GlcNAc(b1-6)GalNAc
# Method in brief: as §1
# [13] = molecular target: Fuc(a1-3)[Gal(b1-4)]GlcNAc6S
# Method in brief: as §1
# [14] = molecular target: Gal(a1-3)Gal(b1-3)GlcNAc(b1-2)Man(a1-3)[Gal(a1-3)Gal(b1-3)GlcNAc(b1-2)Man(a1-6)]Man(b1-4)GlcNAc(b1-4)GlcNAc
# Method in brief: as §1
# [15] = molecular target: Gal(a1-3)Gal(b1-4)GlcNAc(b1-3)GalNAc
# Method in brief: as §1
# [16] = molecular target: Gal(a1-3)[Gal(a1-4)]Gal(b1-4)GlcNAc
# Method in brief: as §1
# [17] = molecular target: Gal(b1-2)Gal
# Method in brief: as §1
# [18] = molecular target: Gal(b1-3)Gal
# Method in brief: as §1
# [19] = molecular target: Gal(b1-3)Gal(b1-4)GlcNAc
# Method in brief: as §1
# [20] = molecular target: Gal(b1-3)GalNAc
# Method in brief: as §1
# [21] = molecular target: Gal(b1-3)GalNAc(b1-3)Gal
# Method in brief: as §1
# [22] = molecular target: Gal(b1-3)GalNAc(b1-4)Gal(b1-4)Glc
# Method in brief: as §1
# [23] = molecular target: Gal(b1-3)GalNAc(b1-4)[Neu5Ac(a2-3)]Gal(b1-4)Glc
# Method in brief: as §1
# [24] = molecular target: Gal(b1-3)[Neu5Ac(a2-6)]GalNAc
# Method in brief: as §1
# [25] = molecular target: Gal(b1-4)GlcNAc(b1-2)Man(a1-3)[Man(a1-6)]Man(b1-4)GlcNAc(b1-4)GlcNAc
# Method in brief: as §1
# [26] = molecular target: Gal(b1-4)GlcNAc(b1-2)[Gal(b1-4)GlcNAc(b1-6)]Man(a1-6)[GlcNAc(b1-4)][Gal(b1-4)GlcNAc(b1-2)Man(a1-3)]Man(b1-4)GlcNAc(b1-4)GlcNAc
# Method in brief: as §1
# [27] = molecular target: Gal(b1-4)GlcNAc(b1-3)Gal(b1-4)GlcNAc(b1-3)Gal(b1-4)GlcNAc(b1-3)Gal(b1-4)GlcNAc(b1-2)Man(a1-3)[Gal(b1-4)GlcNAc(b1-3)Gal(b1-4)GlcNAc(b1-3)Gal(b1-4)GlcNAc(b1-3)Gal(b1-4)GlcNAc(b1-2)Man(a1-6)]Man(b1-4)GlcNAc(b1-4)GlcNAc
# Method in brief: as §1
# [28] = molecular target: Gal(b1-4)GlcNAc(b1-3)Gal(b1-4)GlcNAc(b1-3)Gal(b1-4)GlcNAc(b1-3)Gal(b1-4)GlcNAc(b1-3)Gal(b1-4)GlcNAc(b1-2)Man(a1-3)[Gal(b1-4)GlcNAc(b1-3)Gal(b1-4)GlcNAc(b1-3)Gal(b1-4)GlcNAc(b1-3)Gal(b1-4)GlcNAc(b1-3)Gal(b1-4)GlcNAc(b1-2)Man(a1-6)]Man(b1-4)GlcNAc(b1-4)[Fuc(a1-6)]GlcNAc
# Method in brief: as §1
# [29] = molecular target: Gal(b1-4)GlcNAc(b1-3)GalNAc
# Method in brief: as §1
# [30] = molecular target: Gal3S(b1-4)GlcNAc
# Method in brief: as §1
binder,measurement,setting,value
"CFEM-SCL (Saccharomyces cerevisiae), O13547 (protein) MRATTLLSSVVSLALLSKEVLATPPACLLACVAQVGKSSSTCDSLNQVTCYCEHENSAVKKCLDSICPNNDADAAYSAFKSSCSEQNASLGD",glycan array binding signal (z-score),[1],-0.173
same,glycan array binding signal (z-score),[2],-0.213
same,glycan array binding signal (z-score),[3],3.91
same,glycan array binding signal (z-score),[4],3.09
same,glycan array binding signal (z-score),[5],-0.235
same,glycan array binding signal (z-score),[6],-0.325
same,glycan array binding signal (z-score),[7],-0.207
same,glycan array binding signal (z-score),[8],-0.289
same,glycan array binding signal (z-score),[9],2.67
same,glycan array binding signal (z-score),[10],-0.151
same,glycan array binding signal (z-score),[11],-0.174
same,glycan array binding signal (z-score),[12],2.59
same,glycan array binding signal (z-score),[13],-0.014
same,glycan array binding signal (z-score),[14],0.636
same,glycan array binding signal (z-score),[15],-0.281
same,glycan array binding signal (z-score),[16],-0.238
same,glycan array binding signal (z-score),[17],0.077
same,glycan array binding signal (z-score),[18],4.26
same,glycan array binding signal (z-score),[19],2.99
same,glycan array binding signal (z-score),[20],3.86
same,glycan array binding signal (z-score),[21],14.5
same,glycan array binding signal (z-score),[22],11.1
same,glycan array binding signal (z-score),[23],2.46
same,glycan array binding signal (z-score),[24],3.63
same,glycan array binding signal (z-score),[25],-0.238
same,glycan array binding signal (z-score),[26],-0.19
same,glycan array binding signal (z-score),[27],-0.022
same,glycan array binding signal (z-score),[28],-0.165
same,glycan array binding signal (z-score),[29],-0.111
same,glycan array binding signal (z-score),[30],-0.261
